# Screens deposited in PubChem BioAssay by several laboratories.
# MT1-MMP txn act: activates MT1-MMP transcription; HT1080 MT1-MMP promoter luciferase reporter, luminescence, overnight; hits give high values; 86,000 compounds, 0.16% hits; activation factor at 10 µM; AID 750;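 active = activation factor of at least 2 for MT1-MMP transcription at 10 µM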
# Smad3 inh: Smad3 (human) transcription factor binding inhibition | P84022 | TR-FRET Smad3/Dy647-FoxH1 peptide binding, europium anti-His | inhibition, % at 25 µM | 88,000 compounds, 0.29% hits | AID 630;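 active = compounds that reduce the energy-transfer binding signal between the protein and its labelled peptide by more than half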
# Target sequence (P84022 whole entry, looked up): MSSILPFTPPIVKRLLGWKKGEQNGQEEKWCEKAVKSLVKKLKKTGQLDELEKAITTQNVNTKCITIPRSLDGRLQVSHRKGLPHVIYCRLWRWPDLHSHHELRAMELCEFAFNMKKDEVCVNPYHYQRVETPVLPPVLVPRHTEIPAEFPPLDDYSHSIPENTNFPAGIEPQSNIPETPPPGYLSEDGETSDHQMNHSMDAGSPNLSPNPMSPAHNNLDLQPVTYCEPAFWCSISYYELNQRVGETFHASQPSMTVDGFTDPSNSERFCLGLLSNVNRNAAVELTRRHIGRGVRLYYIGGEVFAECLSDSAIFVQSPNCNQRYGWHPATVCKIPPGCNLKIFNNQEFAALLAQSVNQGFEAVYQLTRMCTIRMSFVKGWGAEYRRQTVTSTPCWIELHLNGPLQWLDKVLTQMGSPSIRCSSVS
# Measles CPE: protection of cells from measles virus. 140,000 compounds, 1.5% hits. AID 841. Measles virus-infected cells, CPE protection, absorbance. protection (pct of control), % at 4 µM; in the data active = protection mostly above about 24%, no sharp cut-off; inactive = mostly below about 26%
# Numbers stand for hits; - = inactive; . = not tested or not shown; [ ] = another dose, or the depositor's remark. This is a sample that favours compounds with a hit; in the whole collection about 1.7% have one here.
SMILES,MT1-MMP txn act,Smad3 inh,Measles CPE
COc1cc(C(=O)NC2CCCc3ccccc32)ccc1OCC(=O)Nc1ccc(F)cc1 (stereo not given),.,.,-
C[C@H](CCC(=O)O)[C@@H]1CC[C@@H]2[C@H]3CC[C@@H]4C[C@H](O)CC[C@@]4(C)[C@@H]3CC[C@]21C,.,-,.
O=C(N/N=C\CCc1ccccc1)c1ccco1,.,.,57
O=C(Nc1ccc(Oc2ccccc2)cc1)c1ccc(Cn2c(=O)[nH]c3ccsc3c2=O)cc1,.,.,-
C(=Nc1cnc2ccccc2c1)c1ccc2ccccc2n1,.,-,.
Cc1ccc(-n2nc(C)c(/C=N/NC(=O)c3cccnc3)c2Cl)cc1,.,.,-
O=C(O)[C@H](Cc1c[nH]c2ccccc12)N1C(=O)c2ccccc2C1=O,.,-,.
Cc1ccc(-c2cc(-c3ccccc3)c3c(N)c(S(C)(=O)=O)sc3n2)cc1,-,-,-
Cc1ccc(-c2nnn(CC(=O)Nc3ccccc3-c3ccccc3)n2)c(-n2cnnn2)c1,-,-,42
CCCN1CNC(=S)N(c2ccccc2OC)C1,.,.,-
Cn1c(CSc2ncccn2)nnc1SCC(=O)N1CCCCC1,-,-,-
COc1ccccc1C1CC(c2cccs2)=Nc2ccccc2S1 (stereo not given),2.1,-,-
Cc1ccc(NC(=O)c2cccs2)cc1,-,-,-
Oc1cccc2ccc(SSc3ccc4cccc(O)c4n3)nc12,.,60,.
Cn1c(=O)c2c(nc(NCCNc3nc4c(c(=O)n(C)c(=O)n4C)n3C)n2C)n(C)c1=O,.,-,.
O=C(NCCCn1ccnc1)Nc1cccc2ccccc12,2.1,-,26
Cc1nc2ncnn2c(N2CCN(C(c3ccccc3)c3ccccc3)CC2)c1C,-,-,53
N#[N+]c1ccc(Nc2ccccc2)cc1,.,-,.
CCN(CCNC(=O)C1CCN(S(=O)(=O)CC)CC1)c1ccccc1,-,-,60
Cc1cc2cc(C#N)c(N3CCN(S(C)(=O)=O)CC3)nc2cc1C,.,.,-
O=C(CCc1ccccc1)Nc1ccc(NC(=O)c2ccco2)nc1,-,-,25
O=C(NCc1ccco1)C(=O)NCC1OCCN1S(=O)(=O)c1ccc(F)cc1 (stereo not given),.,.,50
NC(N)=NC(N)=Nc1c(F)c(F)c(F)c(F)c1F,.,56,.
COc1ccc(C2CC23N=C(c2ccccc2)OC3=O)cc1 (stereo not given),.,.,43
O=C(NC1CCCCC1)NC1CC2CCC(C1)N2C(=O)NC1CCCCC1 (stereo not given),-,-,25
SMILES,MT1-MMP txn act,Smad3 inh,Measles CPE
COc1ccc(C2(C(=O)NCc3ccco3)CCCC2)cc1OC,-,-,53
CCn1c(COc2ccccc2)nnc1SCC(=O)Nc1cc(C)ccc1OC,-,-,-
Cc1ccc2cc(CN(Cc3cccs3)Cc3nnnn3CC3CCCO3)c(=O)[nH]c2c1 (stereo not given),-,-,31
CC(=O)[C@H](C(=N)C#N)C(=O)Nc1ccccc1,.,-,.
O=[N+]([O-])c1ccc2c(c1)Cc1cc(N=Cc3ccc4c(c3)OCO4)ccc1-2,.,-,.
COc1ccccc1CNC(=O)C1CC(c2ccccc2[N+](=O)[O-])=NO1 (stereo not given),.,.,-
Cn1c(=O)[nH]c(=O)c2c1nc(N1CCCCC1)n2CC(O)CN1CCCCC1 (stereo not given),-,-,-
CNC(=O)c1sc(-c2ccccc2)nc1C,.,-,-
CN1CCN(c2nc3c(c(=O)[nH]c(=O)n3C)n2CC(N)=O)CC1,-,-,29
CC(=O)OC1=C(C#N)Cn2ccc3cccc1c32,-,-,57
CN(C)Cc1cc(C(F)(F)F)ccc1C(O)(c1ccccc1)c1ccccc1,.,-,.
O=C(c1ccccc1)N1CCN(Cc2ccccc2)CC1,-,-,-
Cc1c2cccc(Sc3ccccc3)c2c2c3c(cccc13)[S+](c1ccccc1)C2 (stereo not given),.,-,.
CC1(C)CC(=O)c2cnc(NCC3CCCO3)nc2C1 (stereo not given),-,-,29.7
COC(=O)[C@@]1(C)C=C[C@@H](Cc2ccccc2)N1C(=O)c1ccccc1,-,.,.
Cc1ccc(-c2nc(N)sc2CC(=O)OCC(=O)N2C(C)CCCC2C)cc1 (stereo not given),.,.,-
NCC(=O)Nc1ccccc1,.,-,.
Cc1ccc(C)c(N2CCN(c3ncnc4c3cnn4-c3ccccc3)CC2)c1,-,-,51
O=[N+]([O-])c1ccc(S(=O)(=O)Cc2ccccc2)c2nonc12,.,-,.
COc1ccc(NC(=O)Cc2c(SC)c3ccccc3n2Cc2ccccc2)cc1,.,.,-
COC(=O)[C@@]1(Cc2ccc(OC)cc2)[C@H]2c3cc(C(=O)N4CCCC4)n(CCc4c[nH]c5ccc(OC)cc45)c3C[C@H]2CN1C(=O)c1ccccc1,-,.,.
CCOc1ccc2nc3c(cc2c1)CN(CCOC)C(=NC)S3,-,-,29
O=S(=O)(O)c1ccc(-c2nnc(-c3ccccn3)nc2-c2ccc(S(=O)(=O)O)o2)o1,.,-,.
Cc1cc(NC(=O)c2cc(CC(C)C)on2)no1,-,-,-
Fc1cccc(CSc2ncnc3c2ncn3[C@H]2CCCS2)c1,.,-,.
SMILES,MT1-MMP txn act,Smad3 inh,Measles CPE
CSC(=[SH+])[N-]N=C(c1ccccn1)c1ccccn1.[Cu][Br],.,-,.
CCOC(=O)C1CCN(C(=O)CS(=O)Cc2nc(-c3ccc(C)cc3)oc2C)CC1 (stereo not given),-,-,46
Cc1ccc(C(=O)NNC(=O)c2cc(OCC(F)(F)F)ccc2OCC(F)(F)F)cc1,.,.,-
c1cnc2c(c1)ccc1cccnc12,.,-,-
NS(=O)(=O)c1cc(Br)c(N=Nc2ccc(O)c3ncccc23)c(Br)c1,.,77,.
O=C(O)Cc1nc2nc3c(c(=O)n2[nH]1)CCCC3,-,-,-
CCc1cc(C=C(Cl)Cl)oc(=O)c1C,-,-,56.2
